Measurements: PubChem BioAssay (NCI)
This is part of a sample that, as a whole, favours compounds with a hit. Of some 83,000 tested, about 20% had one in any assay.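 Note: values are percent growth. 100 is the growth of untreated cells, values between 100 and 0 indicate rising inhibition; between -100 and 0 indicates cell death.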 Activity calls are given as the source filed them. Rule for the calls: active = growth percent below 10; inactive = the rest.

tested on: HL-60(TB) leukemia; assay: NCI-60 one-dose screen, 48 h (100 = growth as untreated, 0 = no growth, -100 = all killed); conditions: 10 µM unless noted

**Q.** How did the growth turn out when `CNC(=O)c1cc(-c2ccc(NC(=O)Nc3ccc(N4CCOCC4)c(C(F)(F)F)c3)cc2)nc2cccnc12` was run?
**A.** 25.2% (inactive)

**Q.** With `COc1ccc(-c2nnc(SCc3ccc(O)c4ncccc34)o2)cc1` as the compound, how does the growth read?
**A.** 18.3% (inactive)

**Q.** Which growth does the source give for `COc1cc2cc(Oc3ccc(NC(=O)Nc4cccc(C(F)(F)F)c4)cc3)c(C)nc2cc1OCCN(C)C` here?
**A.** 133% (inactive)

**Q.** How did the growth turn out when `CCCCCc1ccc(S(=O)(=O)N(C(C)=O)c2cccc(-c3csc(N(CCN4CCN(C)CC4)C(C)=O)n3)c2)cc1` was run?
**A.** -52.8% (active)

**Q.** Which growth does the source give for `CO/N=C1\CCc2c(sc(NC(=O)c3cccc(C(F)(F)F)c3)c2C(N)=O)C1` here?
**A.** 70.3% (inactive)

**Q.** For `Cc1cc(Cl)cc(NS(=O)(=O)c2ccc(-c3cnc(C4CC4)o3)cc2)c1`, which growth is on record?
**A.** -4.23% (active)

**Q.** How did the growth turn out when `O=S(=O)(Nc1cccc2ccccc12)c1ccc(-c2cnc(C3CC3)o2)cc1` was run?
**A.** -16.2% (active)

**Q.** With `NC(N)=NS(=O)(=O)c1ccc(N=Nc2c(N)nn(-c3ccc([N+](=O)[O-])cc3[N+](=O)[O-])c2N)cc1` as the compound, how does the growth read?
**A.** 97.3% (inactive)

**Q.** With `Nn1c(=O)n(-c2cccc(C(F)(F)F)c2)c(=O)c2cc(-c3ccc(F)cc3F)ccc21` as the compound, how does the growth read?
**A.** -45.9% (active)

**Q.** Which growth does the source give for `Fc1ccc(-c2cc3nc(C(Cl)Cl)nc(-c4cccs4)n3n2)cc1` here?
**A.** -2% (active)

**Q.** Which growth does the source give for `C=C(C)[C@@H]1CC[C@]2(COP(=O)(OCC)OCC)CC[C@]3(C)[C@H](CC[C@@H]4[C@@]5(C)CC[C@H](OP(=O)(OCC)OCC)C(C)(C)[C@@H]5CC[C@]43C)[C@@H]12` here?
**A.** 16.2% (inactive)

**Q.** Which growth does the source give for `Cc1cc(=O)oc2cc(OCCCOc3ccc(/C=C/C(=O)Nc4ccc(Cl)cc4)cc3)ccc12` here?
**A.** 86.1% (inactive)

**Q.** `COc1cc(C2CC(c3ccc(Nc4nc(NCCO)nc(Nc5ccc(Cl)cc5)n4)cc3)=Nc3c(N)nc(N)nc3N2)cc(OC)c1OC` (stereo not given) was tested. Which growth did it give?
**A.** 25% (inactive)

**Q.** Which growth does the source give for `O=C(/C=C/c1ccccc1)c1cccc(O)c1` here?
**A.** 87.5% (inactive)

**Q.** How did the growth turn out when `COc1cc2cc(Oc3ccc(NC(=O)c4cccc(C(F)(F)F)c4)cc3)c(C)nc2cc1OCCN1CCCCC1` was run?
**A.** -51.6% (active)

**Q.** Which growth does the source give for `CCNC(=O)N1CCc2cc(OC)c(OCCc3ccc(OC)nc3)cc2C1c1ccc(OC)cc1C` (stereo not given) here?
**A.** 11.5% (inactive)

**Q.** Which growth does the source give for `O=C(CCCCCCN1CC(=O)N2[C@@H](c3ccc(Cl)s3)c3[nH]c4ccccc4c3C[C@H]2C1=O)NO` here?
**A.** 1.42% (active)

**Q.** How did the growth turn out when `CCCCCCCCNC(=O)c1ccc(Cn2c(CCCC)nc3c(N)nc4ccccc4c32)cc1` was run?
**A.** -57.6% (active)

**Q.** For `NS(=O)(=O)c1ccc(Nc2nc(N/N=C/c3ccccn3)nc(Nc3ccccc3)n2)cc1`, which growth is on record?
**A.** 2.68% (active)

**Q.** How did the growth turn out when `COc1cc2oc(-c3cccc(C(=O)N[C@@H](CC(C)C)C(=O)OC(C)(C)C)c3)cc(=O)c2c(OC)c1OC` was run?
**A.** 76.8% (inactive)

**Q.** For `CC1CCc2c(sc3nc(SCC(=O)N/N=C/c4cccc(O)c4O)n(-c4ccccc4)c(=O)c23)C1` (stereo not given), which growth is on record?
**A.** 93.6% (inactive)

**Q.** `c1ccc(C(c2nc3ncncc3[nH]2)N2CSc3nc4ccccc4n3C2)cc1` (stereo not given) was tested. Which growth did it give?
**A.** 108% (inactive)

**Q.** Which growth does the source give for `COc1ccc(/C=C/C(=O)c2cccc(NC(=O)CSc3nc4ccccc4c(=O)n3-c3ccccc3)c2)cc1OC` here?
**A.** 98.9% (inactive)

**Q.** With `Cc1ccccc1NC(=O)Nc1nc2ccc([N+](=O)[O-])cc2s1` as the compound, how does the growth read?
**A.** -27.7% (active)

**Q.** How did the growth turn out when `O=C(COc1ccc(/C=C2\C(=O)Nc3cc(Cl)ccc32)cc1)Nc1ccc(Cl)cc1` was run?
**A.** 61% (inactive)

**Q.** `Cc1nc(-c2cc3ccccc3oc2=O)ccc1C(=O)/C=C/c1ccc(N2CCOCC2)cc1` was tested. Which growth did it give?
**A.** 38.7% (inactive)

**Q.** For `O=C1c2c(c3c4cc(Br)ccc4[nH]c3c3ccc4ccccc4c23)C(=O)N1CCN1CCNCC1`, which growth is on record?
**A.** 62.3% (inactive)

**Q.** Which growth does the source give for `CCCCN1C(=O)/C(=c2\sc3n(c2=O)C2C(NN=3)N(CC)C(=O)N2CC)c2cc(Cl)ccc21` (stereo not given) here?
**A.** 51.7% (inactive)

**Q.** Which growth does the source give for `N#C/C(=C\c1ccc(-c2ccc(Cl)cc2)o1)C(=O)Nc1ncc(Cc2ccc(Br)cc2)s1` here?
**A.** 50% (inactive)

**Q.** How did the growth turn out when `COc1cc2nc(Cl)nc(Nc3cccc(C4=Nc5c(N)nc(N)nc5NC(c5ccccc5)C4)c3)c2cc1OC` (stereo not given) was run?
**A.** 66.4% (inactive)

**Q.** With `Cc1ccc2c(n1)C(=O)C(Cl)=C(Nc1ccc(C(C)C)cc1)C2=O` as the compound, how does the growth read?
**A.** -0.278% (active)

**Q.** Which growth does the source give for `Cc1cc2nc(C(Cl)Cl)nc(-c3ccco3)n2n1` here?
**A.** -4.98% (active)

**Q.** How did the growth turn out when `COc1ccc(Cn2cc3c(c2-c2cc(OC)c(OC)c(OC)c2)CCc2c(CN4CCOCC4)noc2-3)cc1` was run?
**A.** 1.3% (active)

**Q.** Which growth does the source give for `Clc1ccc2c(OCCCN3CCOCC3)c3oc4ccccc4c3nc2c1` here?
**A.** 42.1% (inactive)

**Q.** How did the growth turn out when `O=C(N/N=C/c1cc2ccccc2nc1Cl)c1cc(-c2nc3ccccc3[nH]2)nc2ccccc12` was run?
**A.** 92% (inactive)

**Q.** How did the growth turn out when `CC(=O)Nc1ccc(NC(=O)Nc2cccc(-c3nc(-c4ccc(NC(=O)c5cccnc5)cc4Cl)no3)c2)cc1C(F)(F)F` was run?
**A.** -39.1% (active)

**Q.** How did the growth turn out when `CCOC(=O)/C(F)=C/C1CC1CCc1cccc(C(F)(F)F)c1` (stereo not given) was run?
**A.** 91.4% (inactive)

**Q.** `O=C(COc1ccc(C2SCC(=O)N2c2ccc(F)cc2)cc1)c1ccccc1` (stereo not given) was tested. Which growth did it give?
**A.** 98.6% (inactive)

**Q.** How did the growth turn out when `COc1ccc(CCN2C(=O)/C(=C/c3nc(CO)cs3)SC2=S)cc1` was run?
**A.** 59.4% (inactive)

**Q.** For `COc1cc(C(=O)c2cc(C(C)=O)c3ccc(C)cn23)cc(OC)c1OC`, which growth is on record?
**A.** 8.8% (active)
